aSyn UTR act = Activators via SNCA 5'UTR binding, MLPCN. alpha-synuclein 5'UTR reporter, activators screen. hit rate 7.1% among 300,000. activity score, % (tested at 7.5 µM), hits read low. AID 1814; in the data active = activity score below about -60%
Starred values were filed as active, the others as inactive. Only a sample is shown.

SMILES	aSyn UTR act
CCCCN(CC)CCCNC(=O)c1cc2c(=O)n(CC)c3ccccc3c2s1	-321*
CC(NC(=O)CCl)c1ccccc1Br (stereo unspecified)	-99*
CN(C)c1ccc(-c2noc(-c3ccccc3O)n2)cc1	71
O=C1CCCC(O)=C1C=Nc1ccc2c(c1)oc1ccccc12	-168*
O=C(CN1CCN(Cc2ccccc2)CC1)N/N=C/C=C/c1ccco1	-95*
COc1cccc(C(=O)Nc2ccc(-c3nc4ccccc4o3)c(O)c2)c1	-115*
COc1ccccc1NC(=S)NNC(=O)c1ccc(Cl)cc1Cl	-137*
CCCC(=O)Nc1ccc(-c2csc(-c3cccnc3)n2)cc1	-114*
C=CCNc1nc(N)c([N+](=O)[O-])c(N2CCCCCC2)n1	69
CCCCOc1cccc(C(=O)Nc2ccc(NC(=O)c3cccs3)cc2)c1	64
Cc1ccc(O)c(N=Cc2sc3ccccc3c2Cl)c1	-90*
COCc1nc2oc3ccc(F)cc3c(=O)c2cc1C(=O)OC	-108*
COc1ccc(N=Cc2cccc(C)c2O)cc1Cl	-138*
CCN(C(=O)CSc1nnc(Cn2nnc3ccccc32)o1)c1nc(-c2ccccc2)cs1	-105*
O=C(Cc1ccccc1)Nc1ccc(N2CCCCC2)cc1	-67*
O=C(/C=C/c1ccc(Cl)cc1Cl)NC(=S)Nc1ccccn1	-224*
Nc1ccc(Cc2nc3c(ccc4ccccc43)[nH]2)cc1	-171*
Cc1ccc2sc(-c3ccc(NC(=O)c4cc(-n5cnnc5)ccc4Cl)cc3)nc2c1	-153*
Cn1c(-c2cccs2)nc2ccccc21	-93*
Cc1ccc(Nc2nc(N)nc(CSCCO)n2)cc1	-112*
c1ccc(Nc2nc(-c3cccs3)cs2)nc1	-165*
O=C(COc1ccc2c3c(c(=O)oc2c1)CCC3)N1CCCCC1	-82*
C/C(=N\OC(=O)NC1CCCCC1)c1sc(-c2ccccc2)nc1C	-115*
Cc1ccc(-c2nnc(Cc3ccc([N+](=O)[O-])cc3)o2)cc1	-120*
CC(C)Cc1ccc(C(C)C(N)=NCCc2ccccc2)cc1 (stereo unspecified)	-75*
SMILES	aSyn UTR act
CN(C(=O)/C=C/c1ccc([N+](=O)[O-])s1)c1ccccc1	-82*
COc1cccc(CSc2nc3ccccc3[nH]2)c1	-144*
Cc1[nH]c2ccc(C(=O)NC3CCC(C)CC3)cc2c1C (stereo unspecified)	-148*
O=C1NC(c2ccccc2)=N/C1=C/c1ccco1	-270*
CC(C)c1ccc(/C=C/C(=O)N2CCOCC2)cc1	-156*
CCc1ccc(NC(=S)N2CCCCCCC2)cc1	-123*
Cc1ccc(NC(=O)c2cc(C)no2)cc1	-75*
CCOC(=O)c1ccc(NC(=O)c2cnccn2)cc1	-67*
Cc1ccc(/C=N/NC(=O)c2nnn(-c3nonc3N)c2-c2cccs2)cc1	69
CN(C)c1ccc(/C=N\NC(=O)c2cccc3cc[nH]c23)cc1	-69*
c1ccc(CN=C2NN=C(c3ccccc3)CS2)cc1	-182*
Cc1cccc(Nc2ccc([N+](=O)[O-])cn2)c1	-87*
Cn1c(/C=C/c2ccccc2[N+](=O)[O-])nc2ccccc2c1=O	-133*
CC(NC(=O)CCc1nnc(-c2ccc(-c3ccccc3)cc2)o1)c1nccs1 (stereo unspecified)	89
Nc1c(C(=O)N2CCCC2)sc2nc(-c3ccccc3)ccc12	-190*
CCOc1ccc(C2=Nc3ccccc3C(c3ccc(N4CCOCC4)cc3)=NN2)cc1	-95*
O=C(OCc1ccccc1)N1CCc2ccccc21	-119*
C/C(=N\NC(=O)c1cc(Cl)ccc1O)c1ccc(Br)s1	-76*
Cc1ccc(OCCCn2c(=O)sc3ccccc32)cc1	-65*
COc1cc(OC)cc(C(=O)Nc2ccc(N3CCN(C(=O)c4cccs4)CC3)cc2)c1	-180*
Cc1cc(C)c(NC(=O)NC(=O)c2cccc(F)c2)c(C)n1	-69*
CC1CCC(NC(=O)Cn2cc3c(n2)CCCC3)CC1 (stereo unspecified)	-157*
CCC(C)c1ccc(NC(=O)C/C(C)=N/NC(=O)c2cnccn2)cc1 (stereo unspecified)	-63*
Cc1cc(C)c(NC(=O)CCN2CCN(Cc3ccccc3)CC2)c(C)c1	98
O=C(Nc1ccc(Cl)cc1)Nc1cccnc1	-66*
SMILES	aSyn UTR act
Cc1nc(N)sc1-c1csc(N(C)c2ccc(O)cc2)n1	-127*
COc1ccccc1C(=O)Nc1nc2cc3c(cc2s1)OCCO3	-64*
N/C(Cc1cccs1)=N\OC(=O)COc1ccccc1	-77*
COc1ccc(/C=N/Nc2nnc(Cc3ccccc3)c(=O)[nH]2)cc1OC	-67*
CCc1ccc(NC(=O)c2n[nH]c(=O)c3ccccc23)cc1	-84*
Brc1ccc(/C=N/Nc2ccccn2)cc1	-193*
CC1CCc2c(nc3sc4c(c3c2N)CCCC4)C1 (stereo unspecified)	-125*
Cc1nc2c(sc3nc4c(cc32)COC(C)(C)C4)c(=O)n1Cc1ccccc1	-109*
CCOc1ccccc1NC(=O)Nc1ccc2c(c1)OCO2	-85*
O=C(Nc1cccc(Cl)c1)c1ccc2ncsc2c1	-266*
O=C(COc1ccc(C(=O)c2ccccc2)cc1)NCc1ccc(F)cc1	113
CCOC(=O)CSc1nc2ccc(C)cc2cc1C#N	-172*
Cc1cc(N2CCCC2)nc(SCC(=O)c2ccccc2)n1	-89*
CCc1nc2cc3sc(CC)nc3cc2s1	-133*
Cc1cc(O)c(C(=O)/C=C/c2ccccc2)c(=O)o1	-103*
Cc1cccc(NC(=S)NC(=O)c2ccc(-c3ccccc3)cc2)n1	-109*
O=C(/C=C/c1ccc(Cl)cc1)NCCc1ccccc1	-67*
CC(C)(C)NC(=O)NCCc1ccccc1	-95*
O=C(Nc1ccc2c(c1)CCC2)c1ccc(Cl)nc1	-156*
COc1ccc(NC(=O)c2[nH]c(C)c(C(C)=O)c2C)cc1	-193*
CC(C)(C)c1ccc(CN2C3=NCCCN3c3ccccc32)cc1	-62*
O=C(CSc1nncs1)NC(=O)Nc1ccc2c(c1)OCCO2	-134*
CC1CCC(NC(=O)c2cc3c(s2)CCCC3)CC1 (stereo unspecified)	-116*
COc1cc(C)ccc1OCc1cc(C(=O)NCCN2CCOCC2)no1	-124*
Cc1ccc2c(c1)C(=NC1CCCCC1)c1cc3ccccc3nc1-2	-206*
SMILES	aSyn UTR act
CCOc1cc(CNc2ccc3c(c2)OCCO3)cc(Br)c1OCC(N)=O	-66*
Cn1ccsc1=NC(=O)c1ccc(S(=O)(=O)C(F)F)cc1	-96*
Cc1ccc(-c2csc(N3C(=N)SCC3=O)n2)cc1	-162*
COc1ccc(COc2cc(-c3cccc(OC)c3)nc3ccc(NC(=O)C(C)C)cc23)cc1	-135*
Fc1ccc(Nc2nc3ccccc3s2)cc1	-207*
Cc1cc(C(=O)NCCC2=CCCCC2)no1	-81*
CC(=O)Oc1ccc2c(=O)c(-c3ccccc3)coc2c1	-146*
CCOc1ccc2cc(C(=O)NCc3ccccc3)c(=N)oc2c1	-102*
N#C/C(=N\Nc1ccc(F)cc1)C(=N)N1CCCCC1	-111*
Cc1cccc(-c2nc(C#N)c(NC3CCCCC3)o2)c1	-171*
O=c1c2ccc([N+](=O)[O-])cc2ncn1CCOc1ccccc1	-69*

From PubChem
